Screens from PubChem.
The list is not random: actives were taken first. Their share in the collection is about 9%.
PLK1 PBD block: inhibitors of human PLK1 polo-box domain binding. P53350. 2.8% of 360,000 active. Plk1 PBD binding of FITC phosphopeptide, fluorescence polarization. Potency, µM, for inactives: max response, negative = inhibition, most hits filed as inhibitors. AID 720504; further: series mostly up to about 57 µM; on the % scale 0 is the no-effect control and ±100 the full control effect; nearly all actives have a fitted effect of over 65% in size
G9a inh: G9a (human) methyltransferase inhibition; G9a H3K9 monomethylation, AlphaScreen, 2 h; 8.8% of 350,000 active; Q96KQ7; Potency, µM (top dose mostly 102 µM), without a hit: at the highest dose activity, negative = inhibition, hits mostly inhibitors; AID 504332; further: on the % scale 0 is the no-effect control and ±100 the full control effect; nearly all actives have a fitted effect of over 75% in size
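G9a (20 nM) preincubated 15 min RT with compounds, then 500 nM biotinylated H3K9 peptide and 20 uM SAM added; 2 h RT reaction. Monomethyl-H3K9 product detected by AlphaScreen with anti-H3K9me1 antibody, streptavidin donor and anti-rabbit IgG acceptor beads.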
HP1b binding inh: inhibitors of HP1-beta chromodomain binding to methylated histone tails | AlphaScreen HP1-beta / biotin-H3K9me3 peptide binding | Potency, µM (highest dose often 114 µM), inactives show at the highest dose activity change, negative = inhibition, usual class: inhibitors | 0.56% of 390,000 active; further: nearly all actives have a fitted effect of over 70% in size
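HP1-beta protein (50 nM final) preincubated 30 min at room temperature with biotinylated H3(1-18)K9me3 peptide (50 nM) in PBS pH 7.4, 0.01% Tween-20, then compound added for 30 min. AlphaScreen streptavidin donor/nickel chelate acceptor beads (10 ug/mL final), 30 min dark, luminescence read.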
JMJD2A Tudor: inhibitors of human JMJD2A Tudor domain; O75164; AlphaScreen JMJD2A-Tudor / H3K4me3 peptide binding; Potency, µM (doses to about 114 µM), without a hit: at the top dose activity change, negative = inhibition, usual class: inhibitors; 4.4% of 390,000 active; further: on the % scale 0 is the no-effect control and ±100 the full control effect; nearly all actives have a fitted effect of over 50% in size
BAZ2B block: blocks human BAZ2B; Q9UIF8; AlphaScreen BAZ2B-H3K14Ac peptide displacement; Potency, µM (top dose mostly 114 µM), inactives show at the highest dose activity change, negative = inhibition, actives largely listed as inhibitors; 4.4% of 360,000 active; AID 504333; further: on the % scale 0 is the no-effect control and ±100 the full control effect; nearly all actives have a fitted effect of over 60% in size
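Compounds, titrated to a top concentration of 110 uM, were incubated 30 min at room temperature with preformed BAZ2B/acetyl-K14 H3 peptide complex (50 nM each). Proximity signal was measured by AlphaScreen after 20 min with beads.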
12-LOX inh: blocks human arachidonate 12S-lipoxygenase | P18054 | AID 1671190 | 1.1% of 580,000 active | Potency, µM (top dose mostly 108 µM), without a hit: at the highest dose activity change, negative = inhibition, hits mostly inhibitors | purified 12hLO, xylenol orange hydroperoxide absorbance; further: on the % scale 0 is the no-effect control and ±100 the full control effect
Target sequence (P18054 whole entry, looked up): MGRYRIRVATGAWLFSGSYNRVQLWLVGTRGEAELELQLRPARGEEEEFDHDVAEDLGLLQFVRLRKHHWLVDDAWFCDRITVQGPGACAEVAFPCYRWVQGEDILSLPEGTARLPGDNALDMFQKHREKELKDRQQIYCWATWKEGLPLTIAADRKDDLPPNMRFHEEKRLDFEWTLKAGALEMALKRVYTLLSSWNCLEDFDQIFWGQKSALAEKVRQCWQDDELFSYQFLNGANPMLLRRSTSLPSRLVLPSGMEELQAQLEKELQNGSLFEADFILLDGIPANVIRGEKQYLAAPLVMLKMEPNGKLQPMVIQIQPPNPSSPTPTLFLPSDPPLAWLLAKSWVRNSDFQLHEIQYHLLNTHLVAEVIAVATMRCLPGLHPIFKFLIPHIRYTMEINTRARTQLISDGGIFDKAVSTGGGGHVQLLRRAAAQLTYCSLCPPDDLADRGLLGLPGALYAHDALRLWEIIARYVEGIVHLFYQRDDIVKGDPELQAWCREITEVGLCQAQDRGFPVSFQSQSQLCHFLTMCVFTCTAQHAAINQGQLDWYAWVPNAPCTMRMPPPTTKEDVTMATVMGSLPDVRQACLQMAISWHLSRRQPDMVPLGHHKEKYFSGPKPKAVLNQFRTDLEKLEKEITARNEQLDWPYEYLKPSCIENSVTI
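Purified human 12hLO at 150 nM in 25 mM Hepes, 0.01% Triton X-100, pH 7.0, preincubated 15 min at room temperature with compound. Reaction started with 40 uM arachidonic acid, 30 min at room temperature. Hydroperoxide measured by Fe-xylenol orange, 573/405 nm absorbance ratio.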
* hit, by the source's call; [ ] = another dose, or the depositor's remark. The call rests on the fitted dose curve; in most records, active means well fitted curve in the direction sought with a large enough effect; inconclusive means small, poorly fitted or top-dose-only effect, or another doubt; inactive means no such curve, though single readings can be large; an effect the other way counts as inactive or inconclusive. Potency means the concentration at half of the fitted maximal effect.

What do the screens show for `COc1ccc(N(CC(=O)NCc2ccco2)S(=O)(=O)c2ccc(C)cc2)cc1OC`?
PLK1 PBD block: -13%; G9a inh: 20%; HP1b binding inh: 13%; JMJD2A Tudor: -19%; BAZ2B block: 4%; 12-LOX inh: -2%

What do the screens show for `COC(=O)C1=CN(c2cccc(C)c2)C=C(C(=O)OC)C1c1cc(OC)c(O)c([N+](=O)[O-])c1`?
PLK1 PBD block: inconclusive; G9a inh: 13µM*; HP1b binding inh: inconclusive; JMJD2A Tudor: 45µM*; BAZ2B block: 28µM*; 12-LOX inh: inconclusive

What do the screens show for `O=C(/C=C/c1cccc(Oc2ccccc2)c1)N1CCOCC1`?
PLK1 PBD block: -6%; G9a inh: -19%; HP1b binding inh: 22%; JMJD2A Tudor: -14%; BAZ2B block: -4%; 12-LOX inh: -4%

What do the screens show for `CCC(C)NC(=O)CSc1nc2c(sc(=S)n2Cc2ccco2)c(=O)n1-c1ccccc1` (stereo not drawn)?
PLK1 PBD block: -4%; G9a inh: 0%; HP1b binding inh: 38%; JMJD2A Tudor: 14%; BAZ2B block: inconclusive; 12-LOX inh: 0%

Results for O=C1c2cc([N+](=O)[O-])cc3cc([N+](=O)[O-])cc(c23)C(=O)N1c1ccccn1 ?
PLK1 PBD block: inconclusive; G9a inh: inconclusive; HP1b binding inh: -32%; JMJD2A Tudor: inconclusive; BAZ2B block: inconclusive; 12-LOX inh: inconclusive

Results for CCCCN1C(=O)C(O)=C(C(C)=O)C1c1ccc(OC)cc1OC (stereo not drawn) ?
PLK1 PBD block: -9%; G9a inh: inconclusive; HP1b binding inh: 4%; JMJD2A Tudor: 50µM*; BAZ2B block: 50µM*; 12-LOX inh: 8.9µM*

How did Cc1ccc(S(=O)(=O)N(C)c2ccc(C(=O)NCc3ccccc3F)cc2)cc1 do in these assays?
PLK1 PBD block: 0%; G9a inh: 50µM*; HP1b binding inh: 25%; JMJD2A Tudor: -4%; BAZ2B block: -1%; 12-LOX inh: inconclusive

Results for COCCn1c(=S)[nH]c2ccccc21 ?
PLK1 PBD block: -13%; G9a inh: 40µM*; HP1b binding inh: 42%; JMJD2A Tudor: -11%[57.1 µM]; BAZ2B block: -37%; 12-LOX inh: -17%

How did O=C(Nc1nc2ccsc2c(=O)s1)c1ccco1 do in these assays?
PLK1 PBD block: -20%; G9a inh: 40µM*; HP1b binding inh: inconclusive; JMJD2A Tudor: 35µM*; BAZ2B block: inconclusive; 12-LOX inh: 0%

How did COCCN(C(=O)COC(=O)Cc1ccc(Cl)cc1)c1c(N)n(Cc2ccccc2)c(=O)[nH]c1=O do in these assays?
PLK1 PBD block: 3%; 12-LOX inh: -22%

How did Cn1ccnc1C(=O)N1CCC2(CC1)CC(Cc1nc(C3CC3)no1)CCO2 (stereo not drawn) do in these assays?
12-LOX inh: 20%

How did CCOCCCNCC(=O)NCC1CCCCC1 do in these assays?
PLK1 PBD block: -2%; G9a inh: 20µM*; HP1b binding inh: inconclusive; JMJD2A Tudor: 20µM*; BAZ2B block: 50µM*; 12-LOX inh: inconclusive

Results for O=C(Nc1ccccc1)C1CCCN1S(=O)(=O)c1cccs1 (stereo not drawn) ?
PLK1 PBD block: 1%; G9a inh: inconclusive; HP1b binding inh: 25%; JMJD2A Tudor: -9%; BAZ2B block: -8%; 12-LOX inh: 3%

How did CCC1(c2ccc(F)cc2)NC(=O)N(CC(=O)Nc2ccccc2Cl)C1=O (stereo not drawn) do in these assays?
PLK1 PBD block: -1%; G9a inh: -11%; HP1b binding inh: 14%; JMJD2A Tudor: -3%; BAZ2B block: 4%; 12-LOX inh: inconclusive

Results for CCN(CC#CCC(O)(c1ccccc1)c1ccccc1)C(C)C ?
PLK1 PBD block: 27µM*; G9a inh: -24%[59 µM]; HP1b binding inh: 6%; JMJD2A Tudor: -30%[57.1 µM]; BAZ2B block: -10%; 12-LOX inh: 18%

What do the screens show for `O=C1[C@@H]2C(c3cccnc3)=NO[C@@H]2C(=O)N1c1ccc2ccccc2c1`?
PLK1 PBD block: inconclusive; HP1b binding inh: inconclusive; JMJD2A Tudor: 79µM*; BAZ2B block: -9%; 12-LOX inh: 0%

What do the screens show for `C(=C\c1ccc2ccccc2n1)/c1ccccc1`?
PLK1 PBD block: 4%; G9a inh: 195%[59 µM]; HP1b binding inh: 137%; JMJD2A Tudor: 149%; BAZ2B block: 262%; 12-LOX inh: 0%

Results for CC(NS(=O)(=O)c1ccc2ccccc2c1)c1ccccn1 (stereo not drawn) ?
PLK1 PBD block: 5%; HP1b binding inh: 28%; JMJD2A Tudor: 50µM*; 12-LOX inh: -1%

What do the screens show for `COc1cccc(C(=O)N2CCC[C@H]2C(=O)N2CCC[C@H]2C(=O)NCc2ccncc2)c1`?
PLK1 PBD block: -9%; 12-LOX inh: -20%

Results for CC(=O)/C(=N\Nc1ccc(Cl)cc1)Sc1nnc(-c2ccccc2)n1-c1ccccc1 ?
PLK1 PBD block: -15%; G9a inh: 6.3µM*; HP1b binding inh: 29%; JMJD2A Tudor: inconclusive; BAZ2B block: -4%; 12-LOX inh: inconclusive

How did CCOc1ccc(NC(=O)Nc2ccc(Cc3ccncc3)cc2)cc1 do in these assays?
PLK1 PBD block: 1%; G9a inh: 9%; HP1b binding inh: 32%; JMJD2A Tudor: -9%; BAZ2B block: 5%; 12-LOX inh: -7%

What do the screens show for `COc1ccc(Cl)cc1S(=O)(=O)n1ccnc1C(C)C`?
PLK1 PBD block: -11%; G9a inh: 50µM*; HP1b binding inh: 46%; JMJD2A Tudor: -26%; BAZ2B block: 1%

What do the screens show for `CCc1c(C(=O)N2CCOCC2)csc1C`?
PLK1 PBD block: -10%; G9a inh: -20%[12.7 µM]; HP1b binding inh: 26%; JMJD2A Tudor: 3%; BAZ2B block: 0%; 12-LOX inh: 11%

Results for Cc1cccc(-c2nnc(SCc3nc4ccccc4[nH]3)n2Cc2ccco2)c1 ?
PLK1 PBD block: -10%; G9a inh: 50µM*; HP1b binding inh: 17%; JMJD2A Tudor: -22%; BAZ2B block: -31%; 12-LOX inh: 361%

Results for COCCOc1ccc(C(F)(F)F)cc1NC(=O)Cc1ccc(S(=O)(=O)N2CCOCC2)s1 ?
PLK1 PBD block: -2%; G9a inh: -4%[0.501 µM]; HP1b binding inh: 24%; JMJD2A Tudor: -18%; BAZ2B block: -5%; 12-LOX inh: -3%

How did Cc1ccc2nc(-c3ccccn3)c(NC3CCCC3)n2c1 do in these assays?
PLK1 PBD block: -14%; G9a inh: -43%; HP1b binding inh: inconclusive; JMJD2A Tudor: 45µM*; BAZ2B block: -9%; 12-LOX inh: 1%

What do the screens show for `COc1cc(OC)cc(C(=O)NC(=S)Nc2cccnc2)c1`?
PLK1 PBD block: -14%; G9a inh: inconclusive; HP1b binding inh: 15%; JMJD2A Tudor: -8%[11.4 µM]; BAZ2B block: -15%; 12-LOX inh: inconclusive

How did CC(C)c1ccc(N2C(=O)CC(Sc3nc4ccccc4o3)C2=O)cc1 (stereo not drawn) do in these assays?
PLK1 PBD block: -19%; G9a inh: 45µM*; HP1b binding inh: 57%; JMJD2A Tudor: -15%; BAZ2B block: 0%; 12-LOX inh: 0%

What do the screens show for `Cc1ccccc1NCC(=O)N/N=C/c1ccc([N+](=O)[O-])cc1`?
PLK1 PBD block: 1%; G9a inh: inconclusive; HP1b binding inh: 20%; JMJD2A Tudor: -21%; BAZ2B block: -8%; 12-LOX inh: inconclusive

What do the screens show for `CC(C)(Cc1ccc(O)cc1)NC(=O)c1ccccc1`?
PLK1 PBD block: -6%; HP1b binding inh: 19%; JMJD2A Tudor: -2%; BAZ2B block: -7%; 12-LOX inh: 0%

How did Cc1c(C(=O)NN2CCOCC2)oc2ccccc12 do in these assays?
PLK1 PBD block: 2%; G9a inh: -8%; HP1b binding inh: 39%; JMJD2A Tudor: -2%; BAZ2B block: 14%; 12-LOX inh: -9%
